# Source: PubChem (several laboratories)
# Only some compounds are listed: those with a hit (about 1.7% of all), similar ones and a draw of the others.
# LANA-H2B inh: blocks KSHV LANA binding to histone H2A/H2B | Q9QR71 | inhibition, % (test concentration not listed) | AID 2629 | cell-free LANA-H2A/H2B peptide, fluorescence polarization | hit rate 0.6% among 320,000; in the data active = inhibition mostly above about 10%, no sharp cut-off; inactive = mostly below about 6.7%
# HDAC3 inh: blocks human histone deacetylase 3 | recombinant HDAC3, fluorogenic peptide/trypsin coupled, fluorescence | inhibition, % at 8.3 µM | hit rate 0.15% among 320,000 | AID 2718; in the data active = inhibition above about 26%, passing the limit was not always enough
# Target sequence (O15379 whole entry, looked up): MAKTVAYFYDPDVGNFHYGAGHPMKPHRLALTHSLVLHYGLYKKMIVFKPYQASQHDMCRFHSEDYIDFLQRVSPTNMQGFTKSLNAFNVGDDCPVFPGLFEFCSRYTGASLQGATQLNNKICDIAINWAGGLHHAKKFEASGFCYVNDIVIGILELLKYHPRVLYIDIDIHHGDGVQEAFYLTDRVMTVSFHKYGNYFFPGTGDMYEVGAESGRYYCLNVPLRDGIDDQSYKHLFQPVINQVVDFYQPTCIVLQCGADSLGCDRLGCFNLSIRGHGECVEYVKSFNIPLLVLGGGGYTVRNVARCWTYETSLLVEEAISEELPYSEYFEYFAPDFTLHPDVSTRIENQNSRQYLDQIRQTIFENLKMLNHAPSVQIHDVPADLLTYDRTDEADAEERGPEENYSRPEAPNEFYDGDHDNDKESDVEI
# HTR2A ag: activates the mouse 5-HT2A serotonin receptor | CHO-K1 mHTR2A beta-arrestin complementation, luminescence; percent of 30 µM serotonin response | activation, % at 7.6 µM | hit rate 0.66% among 360,000 | AID 624169;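 active = activation above a run cutoff, the mean activation of all tested compounds plus 3 SD, cut at about 14% in these data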;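 note: 0% = plate median of compound wells and 100% = 30 µM serotonin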
# Fh CTSL1 inh: counter-screen for PFM18AAP inhibitors: inhibitors of F. hepatica cathepsin L1; hit rate 0.49% among 300,000; inhibition, % at 5.96 µM; recombinant F. hepatica cathepsin L1, Z-Leu-Arg-MCA fluorescence;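 active = inhibition above the mean of all tested compounds plus 3 SD, set per screening campaign, cut at about 17% in these data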;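 note: 0% = plate median of test compound wells and 100% = 1 µM Z-Phe-Ala-diazomethylketone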
# An asterisk follows results filed as active; / = no result given; + = active, no number; ! = a repeat was not active.
SMILES,LANA-H2B inh,HDAC3 inh,HTR2A ag,Fh CTSL1 inh
COc1ccc(CCNC(=O)c2cccn2C)cc1,30*,-9,5,-1
CC(=O)N(C)C1=C(O)c2ccccc2C(=O)C1=O,-2,4,2,0
Nc1ccccc1NC(=O)NC(=O)c1ccccc1,-1,41*,2,-1
O=C(C(=O)N1CCN(c2ccccc2)CC1)c1ccncc1,/,/,2,/
CCN(C(=O)COC(=O)c1n[nH]c2ccccc12)c1ccccc1,3,-10,0,/
COc1ccc(NC(=O)NC2(C(=O)N3CCCCC3)CCCCC2)cc1,0,-1,-3,4
Cc1cccc(C(=O)N/N=C/c2ccc(OC3CSC3)cc2)c1,0,0,-1,0
COc1ccc(OC)c(NC(=O)c2ccc(Cl)cc2)c1,0,-4,-1,49*
O=C(NC1CCCN(Cc2ccc(Cl)cc2)C1)c1c(F)cccc1F (configuration not stated),7,-2,-5,28*
CN(C)CCCNC(=O)CC(c1ccc(F)cc1)c1ccco1 (configuration not stated),-1,5,4,3
C[C@]12CC[C@@H]3c4ccc(O)cc4CC[C@H]3[C@@H]1CCC2=O,40*!,-4,2,-1
C=CC[C@H](CC(=O)N(CCO)Cc1ccccc1)C(=O)N[C@@H](COC(=O)[C@H](CC=C)CC(=O)OC(C)(C)C)Cc1c[nH]c2ccccc12,6,2,-8,/
COc1ccc(OC)c(S(=O)(=O)ON2C(=O)c3ccccc3C2=O)c1,6,37*,2,11
CCOC(=O)CN(C(=O)COC(=O)C1=NNC(=O)CC1)c1ccc(F)cc1,4,3,2,/
Cc1ccccc1CC(=O)N1CCN(C(=O)c2ccco2)CC1,4,-14,-2,-1
COc1ccc(N=Nc2nc3ccc(Br)cc3n2C)cc1,88*,-2,0,2
O=C(c1ccc(OC2CCN(CCCc3ccccc3)CC2)cc1)N1CCCC1,4,-2,-5,-2
CCn1c(SC(=O)NC2CCCCC2)nnc1-c1cccs1,1,-18,2,55*
CCOC(=O)c1c(NC(=O)Cc2ccccc2)sc2c1CCN(C)C2,-11,3,-7,2
COc1ccc(/C=N/c2sc3c(c2C#N)CCN(Cc2ccccc2)C3)c(O)c1,6,-3,/,-1
CCOC(=O)C(C#N)(Cc1ccc2ccccc2n1)Cc1ccc2ccccc2n1,/,/,-1,/
COc1cccc(C2CC(=O)N3CN(c4cccc(Cl)c4C)CSC3=C2C#N)c1OC (configuration not stated),-1,51*,-6,3
CCOC(=O)C1CCCN(C(=O)C2COc3ccccc3O2)C1 (configuration not stated),/,/,3,/
CCOC(=O)c1ccc(N=c2scc(C)n2CC)cc1,43*,-6,6,-2
COc1cc(CCC(=O)OCC(=O)Nc2sccc2C(N)=O)cc(OC)c1OC,/,/,-5,/
SMILES,LANA-H2B inh,HDAC3 inh,HTR2A ag,Fh CTSL1 inh
CCCCn1c(N)c(Sc2ccccc2)c(=O)[nH]c1=O,-3,-9,-7,-4
COc1ccc(Br)cc1C1CC(=O)N2CN(Cc3ccccc3)CSC2=C1C#N (configuration not stated),-1,32*,-3,-1
COc1ccc(C(=O)O/N=C2\CCS(=O)(=O)c3sccc32)cc1,-3,52*,3,-2
CC(C)(C)OC(=O)N[C@@H](COCc1ccccc1)C(=O)N[C@@H](CO)[C@H](O)[C@@H]1C[C@@H]1C(=O)N1CCCC1,2,0,7,6
Oc1ccc(NCc2ccc(OCc3ccccc3)cc2)cc1,1,5,2,/
Cc1cccc(N2C(=O)CN(Cc3cccs3)C2=S)c1,+,1,1,-4
Cc1ccnc(NS(=O)(=O)c2ccc(NS(=O)(=O)c3cc(Cl)ccc3Cl)cc2)n1,14*,3,1,-2
NC(=O)c1ccsc1NC(=O)c1ccc(S(=O)(=O)N2CCCCC2)cc1,-4,7,1,37*
